Casp6 inh: human caspase-6 inhibitors, primary screen, biochemical, VEID-R110 fluorescence, single point, set 2 | 350,000 compounds, 0.53% hits | purified caspase-6, Z-VEID-R110 cleavage fluorescence | inhibition, % at 12.5 µM;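 active = mean inhibition across replicates at least about 35%, with every replicate also reaching that limit, limit read from the data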;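 also: 0% = median of neutral control wells and 100% = no fluorescence left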
UHRF1 binding: UHRF1 methylated DNA binding inhibitors, primary screen, counter-screen for MBD2 inhibitor project, biochemical, TR-FRET, human UHRF1, single concentration; E3 ubiquitin-protein ligase UHRF1 (Homo sapiens), Q96T88; inhibition, % at 4.4 µM; UHRF1 binding to methylated oligo; 370,000 compounds, 0.75% hits; AID 687016, 2013; in the data active = inhibition above about 21%;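 also: UHRF1 SRA domain binding a hemimethylated CpG hairpin DNA probe; 0% = median of test compound wells and 100% = reference inhibitor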
LEDGF integ inh: blockers of LEDGF/p75-dependent integrase strand transfer – biochemical, TR-FRET, high throughput, primary screen; HIV-1 integrase (with human LEDGF/p75); TR-FRET IN-LEDGF/p75 DNA integration, Eu/Cy5; inhibition, % at 3.7 µM; 370,000 compounds, 0.64% hits;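 active = inhibition above the screen-wide mean plus 3 SD, cut at about 13% in these data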;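 also: signal is the Cy5 over europium emission ratio at 671 and 618 nm; 0% = plate median of compound wells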
MBD2 DNA inh: inhibitors of MBD2 binding to methylated DNA, primary screen, biochemical, TR-FRET, DNA-binding domain, human | Methyl-CpG-binding domain protein 2 (Homo sapiens), Q9UBB5 | AID 686964, 2013 | inhibition, % at 4.4 µM | 370,000 compounds, 0.31% hits | MBD2 binding to methylated oligonucleotide; in the data active = inhibition above about 13%
Target sequence (Q9UBB5 whole entry, looked up, the tested form may be a part): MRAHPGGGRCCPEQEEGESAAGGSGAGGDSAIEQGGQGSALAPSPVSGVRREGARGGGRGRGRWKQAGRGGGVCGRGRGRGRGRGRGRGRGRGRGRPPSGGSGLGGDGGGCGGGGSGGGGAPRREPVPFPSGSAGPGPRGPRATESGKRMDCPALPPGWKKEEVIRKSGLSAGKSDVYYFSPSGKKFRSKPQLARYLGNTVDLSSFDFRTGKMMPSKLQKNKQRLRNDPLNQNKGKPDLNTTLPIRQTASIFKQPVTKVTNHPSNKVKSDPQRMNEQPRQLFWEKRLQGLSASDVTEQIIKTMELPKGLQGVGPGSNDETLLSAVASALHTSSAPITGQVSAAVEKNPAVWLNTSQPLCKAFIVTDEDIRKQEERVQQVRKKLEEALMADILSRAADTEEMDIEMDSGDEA
CASP1 counter: human caspase-1 inhibitors, dose response, selectivity assay for caspase-6 inhibitor project, biochemical, Z-YVAD-R110 fluorescence, cherry-pick, set 2; purified caspase-1, Z-YVAD-R110 cleavage fluorescence; activity change, negative = inhibition, % at 35 µM; shares compounds with Casp6 inh; 100 tested, under 10 active;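 active = compounds lowering fluorescence whose fitted half-maximal concentration is no more than twice their top tested dose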
IN multimer up: HIV-1 IN multimer formation enhancers, counter-screen for LEDGF/p75 integration inhibitor project, biochemical, TR-FRET | shares compounds with LEDGF integ inh | TR-FRET HIV-1 integrase multimerization | activation, % at 7.7 µM | 2,000 compounds, 17% hits | AID 1053131, 2014; in the data active = activation above about 8.9%
TR-FRET interf: TR-FRET optical interference artefacts, confirmation, artefact control for LEDGF/p75-dependent integration inhibitor project, biochemical, HIV-1 IN multimerization; shares compounds with LEDGF integ inh; TR-FRET optical interference counterscreen; inhibition, % at 7.7 µM; 2,000 tested, under 10 active;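 active = inhibition above the mean over all tested compounds plus 3 SD, which no compound reached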;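 also: 0% = integrase with antibodies and DMSO and 100% = antibodies without integrase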
LEDGF integ conf: inhibitors of HIV-1 IN-LEDGF/p75 DNA integration, confirmation, biochemical, TR-FRET; TR-FRET LEDGF/p75-dependent HIV-1 integration; inhibition, % at 3.7 µM; shares compounds with LEDGF integ inh; 2,000 compounds, 36% hits; in the data active = inhibition above about 14%
Starred values were filed as active, the others as inactive; ! = not confirmed by another sample. Most compounds without a hit are left out; they make up all but 1.4% or so of the library.

Screening CC(/C=N/NC(=O)Cc1cccn1C)=C\c1ccco1 returned UHRF1 binding 21*, LEDGF integ inh 37*, MBD2 DNA inh 9, IN multimer up 1, TR-FRET interf -5 and LEDGF integ conf 6.
`O=C(C[C@H]1CC[C@H]2[C@@H](COC[C@@H](O)CN2C(=O)C2CC2)O1)NCc1ccncc1` gave Casp6 inh 2.
For O=C(Nc1ccccc1C(=O)N1CCN(c2cccc(Cl)c2)CC1)C1=CSCCO1 the results were Casp6 inh 1, UHRF1 binding -1, LEDGF integ inh 81*, MBD2 DNA inh -1, IN multimer up -1, TR-FRET interf 7 and LEDGF integ conf 0.
Screening COc1ccc(OC)c(Nc2cc3ccccc3c(=O)[nH]2)c1 returned Casp6 inh 99*, UHRF1 binding 1, LEDGF integ inh 17*, MBD2 DNA inh -5, CASP1 counter 23, IN multimer up 6, TR-FRET interf -20 and LEDGF integ conf 65*.
`COc1cc(/C=C2/C(=O)CNC2=O)ccc1O` gave UHRF1 binding -9, LEDGF integ inh -5 and MBD2 DNA inh -2.
For C[C@@H]1CCCCO[C@@H](CN(C)C(=O)NC2CCCCC2)[C@H](C)CN([C@@H](C)CO)C(=O)c2cc(NC(=O)Nc3ccc4c(c3)OCO4)ccc2O1 the results were Casp6 inh 0.
C[C@@H]1CN([C@H](C)CO)C(=O)c2cc(C#C[C@@H](C)O)cnc2O[C@@H]1CN(C)C(=O)Cc1ccccn1 was read as Casp6 inh 1.
For COCCn1c(SCC(=O)Nc2ccccc2C(F)(F)F)nc2ccccc2c1=O the results were Casp6 inh -2, UHRF1 binding -6, LEDGF integ inh 2 and MBD2 DNA inh 1.
`Cc1ccc(C)c(OCCC(=O)OCC(=O)c2c(N)n(C)c(=O)n(C)c2=O)c1` gave Casp6 inh 3, UHRF1 binding 2, LEDGF integ inh 24*, MBD2 DNA inh -1, IN multimer up -1, TR-FRET interf 4 and LEDGF integ conf -2.
For CS(=O)(=O)N1CCN(c2ccc(NC(=O)CSc3ccc(Cl)cc3)cc2)CC1 the results were Casp6 inh 0, UHRF1 binding -1, LEDGF integ inh 63*, MBD2 DNA inh -5, IN multimer up -2, TR-FRET interf 8 and LEDGF integ conf -1.
Screening COc1cc(/C=C(\C#N)c2nc3ccccc3[nH]2)cc(OC)c1O returned Casp6 inh 4, UHRF1 binding -10, LEDGF integ inh 16*, MBD2 DNA inh -3, IN multimer up 8, TR-FRET interf -38 and LEDGF integ conf 2.
`Nc1ccc(Nc2ccccc2)c(S(=O)(=O)O)c1` gave Casp6 inh 86*, UHRF1 binding 20, LEDGF integ inh 19*, MBD2 DNA inh 2, CASP1 counter -8, IN multimer up 10*, TR-FRET interf -53 and LEDGF integ conf 11.
`CCSC1=N/C(=C\c2ccc(-c3ccccc3[N+](=O)[O-])o2)C(=O)S1` gave UHRF1 binding -8, LEDGF integ inh 1 and MBD2 DNA inh -4.
For CCc1nnc(N/N=C/c2cccs2)n1N the results were UHRF1 binding 7, LEDGF integ inh 44*, MBD2 DNA inh 0, IN multimer up 5, TR-FRET interf -23 and LEDGF integ conf 0.

Source: PubChem
